Screens as filed in PubChem BioAssay.
FMDV antiviral: High Throughput Screening for Foot and Mouth Disease Virus Antivirals. Potency, µM (series often up to 57.9 µM), inactives show top-dose activity change, negative = inhibition, usual class: inhibitors. 410,000 compounds, 1.2% hits. FMDV antiviral cell-based qHTS; calls by dose curve; tested in HEK293T cells; note: read-out not given here; potency is the fitted concentration of half-maximal effect; nearly all actives have a fitted effect of over 45% in size
Marburg entry inh: qHTS for inhibitors of binding or entry into cells for Marburg Virus | 300,000 compounds, 1.8% hits | Potency, µM (titrated, usually from 37.8 µM), inactives show at the highest dose activity change, negative = inhibition, actives largely listed as inhibitors | Marburg virus pseudotyped entry inhibition, cell reporter | AID 540276, 2011; calls by dose curve; tested in HEK293 cells; note: potency is the fitted concentration of half-maximal effect
HCMV inh: qHTS Assay for inhibitors of the human cytomegalovirus (HCMV) | HFF cells, HCMV-luciferase reporter, 72 h; hits give low values | activity change, negative = inhibition, % at 57.5 µM | 410,000 compounds, 4.5% hits; in the data active = activity change below about -60%; inconclusive = no clear call, values can overlap the other calls; inactive = above about -39%
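Luciferase read-out from HCMV-luciferase-infected HFFs (MOI 1 PFU/cell) 72 h post infection at 37C; compounds added after 16 h cell attachment; activity normalized between buffer-only basal and Salinomycin (10uM) inhibitor controls.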
LASV entry inh: qHTS for Inhibitors of binding or entry into cells for Lassa Virus; AID 540256, 2011; Potency, µM (highest dose often 37.9 µM), without a hit: top-dose activity change, negative = inhibition, hits mostly inhibitors; Lassa virus pseudotype entry inhibition, cell reporter; 300,000 compounds, 1.2% hits; calls by dose curve; tested in HEK293 cells; note: potency is the fitted concentration of half-maximal effect; nearly all actives have a fitted effect of over 50% in size
VACV Venus inh: qHTS for Stage-Specific Inhibitors of Vaccinia Orthopoxvirus: Venus Reporter Primary qHTS | Vaccinia virus Venus reporter expression, fluorescence | Potency, µM (series often up to 36.5 µM), without a hit: at the top dose activity change, negative = inhibition, actives largely listed as inhibitors | 330,000 compounds, 0.46% hits; calls by dose curve; tested in A549 cells; note: potency is the fitted concentration of half-maximal effect; nearly all actives have a fitted effect of over 30% in size
Vaccinia mCherry: qHTS for Stage-Specific Inhibitors of Vaccinia Orthopoxvirus: mCherry Reporter Primary qHTS. 310,000 compounds, 0.63% hits. Vaccinia virus mCherry reporter infection, fluorescence. Potency, µM (series often up to 36.5 µM), for inactives: at the highest dose activity change, negative = inhibition, hits mostly inhibitors. AID 720579, 2013; calls by dose curve; tested in A549 cells; note: potency is the fitted concentration of half-maximal effect; nearly all actives have a fitted effect of over 35% in size
* marks the source's active call; other numbers are inactive results; i = inactive; ? = inconclusive; / = no result given; ! = not confirmed by another sample; [ ] = remark or other dose. Rows were chosen to be rich in hits. Some 6.5% of all compounds tested hit in one or more screens of this group. % is set by controls: 0 for no effect and ±100 for the full control effect.

SMILES	FMDV antiviral	Marburg entry inh	HCMV inh	LASV entry inh	VACV Venus inh	Vaccinia mCherry
C[S+](C)CC(=O)c1ccc2ccccc2c1	/	/	/	/	-6%	-11%
CCc1ccc(/C=C2\SC(=S)N(CCCC(=O)Nc3cc(C)on3)C2=O)cc1	16µM*	/	?	/	-9%	i
O=C1/C(=C/c2cccs2)N=C(c2cccs2)N1Nc1ccccc1	-8%	?	?	1%	-17%	/
CCOc1ccc(CN2CCOc3ccc(C(O)c4cccnc4)cc3C2)cc1 (centres undefined)	-29%	/	/	/	-13%	-19%
Oc1cccc(-c2nnc(-c3cccc(O)c3)nn2)c1	8.9µM*	?	-13	?	-4%	-19%
O=C1[C@H](Oc2ccccc2)[C@@H](c2ccccc2)N1c1ccncc1	16µM*	/	-6	/	?	-24%
CC(=O)C1=C(O)C=C2Oc3c(C(C)=O)c(O)c(C)c(O)c3C2(C)C1=O (centres undefined)	-20%	/	/	/	/	/
Cc1cc(-c2ccnc(-n3ncc(C(=O)NCC4COCCO4)c3C)n2)c(C)s1 (centres undefined)	38%	/	/	/	-4%	-18%
CNc1ccccc(C(=O)/C=C/c2ccccc2OC)c1=O	?	11µM*	39	?	?	-24%
Fc1cccc(Cl)c1-c1nnc2ccc3ccccc3n12	-8%	/	-84*	/	/	/
CCCCNc1c(-c2ccc(OC)c(SC(C)CC)c2)nc2cc(C)ccn12 (centres undefined)	28µM*	/	-79*!	/	?	25µM*
CCC1(C)Cc2c(sc3nnn(Cc4ccccc4Cl)c(=O)c23)CO1 (centres undefined)	0%	?	-60*	?	/	/
CCN(Cc1nc2ccccc2c(=O)[nH]1)C(=O)c1cccc(OCc2c(C)noc2C)c1	?	?	-100*	?	-13%	-5%
COc1ccc(Oc2ncc3nc(C)c(=O)n(C[C@H]4CCCO4)c3n2)cc1	-30%	/	/	/	/	/
COc1ccc(N(Cc2cccs2)C(=O)Nc2ccccc2)cc1	-15%	?	0	-14%[46.1 µM]	-4%	-4%
COc1cccc(NC(=O)c2ccc3c(c2)OCCO3)c1	-43%	?	32	1.1µM*	1%	0%
Cc1ccc(NC(=S)Nc2ccc3cn[nH]c3c2)cc1C	10%	/	-33	/	/	/
CCc1cc(C(=O)NCC2Cc3cc(-c4ccccc4C(C)=O)ccc3O2)no1 (centres undefined)	-28%	/	/	/	-2%	-13%
COc1ccc2cc(-c3ccccc3)c(=O)oc2c1	-20%	?	0	4.5µM*	-25%	i
COc1ccc(CNC(=O)Cn2nc3c(cc2=O)CCCC3)cc1	-18%	/	?	0%[46.1 µM]	0%	-11%
Cc1nc2sc(C(c3cccs3)N3CCOCC3)c(O)n2n1 (centres undefined)	0%	-26%	15	1%	6%	-12%
COc1ccc(Cn2cnc3cnc(Nc4ccc(C(=O)N(C)C)cc4)cc32)cc1OC	/	/	2	/	/	/
COCCn1c(=O)c(-c2cn(C)c3ccccc23)nc2cnc(Oc3cccc(Cl)c3)nc21	-17%	/	/	/	/	/
O=C(C[n+]1cc(Br)cc2ccccc21)c1ccc(O)c(O)c1	/	/	/	/	-11%	-13%
C/C(CCC(=O)OC[C@@H]1O[C@H](C#Cc2ccccc2)C=C[C@@H]1Oc1ccc(C)cc1)=N/OC[C@@H](O)[C@H]1O[C@H]2OC(C)(C)O[C@H]2[C@@H]1O	/	-2%[14.2 µM]	/	/	/	/
SMILES	FMDV antiviral	Marburg entry inh	HCMV inh	LASV entry inh	VACV Venus inh	Vaccinia mCherry
Oc1ccccc1CNc1cccc2cccnc12	69%	?	-5	?	9%	-2%
c1ccc(Nc2nc(N3CCCCC3)nc(N3CCNCC3)n2)cc1	/	7.3µM*	16	?	-16%	-8%
COc1ccccc1C1=NOC(COc2ccc3c(C)cc(=O)oc3c2)C1 (centres undefined)	-10%	?	-95*	?	-29%	-13%
COc1ccc(OC)c2sc(NC(=O)c3ccc(Cl)s3)nc12	0%	/	-8	/	?	-16%
Cc1cc(C)nc(OC(=O)c2ccc(Cl)cc2Cl)n1	/	/	-102*	/	/	/
Cc1nc(NCc2cnn(C)c2)sc1-c1ccn(-c2cccc(F)c2)n1	-12%	/	/	/	-11%	-16%
CC(C)c1ccc(/C=C/C(=O)NC(=S)NN2CCOCC2)cc1	-5%	/	-98*	/	/	/
CCOc1ccc(-c2c[n+]3c(n2-c2ccccc2)CCCCC3)cc1	?	?	-98*	?	/	/
COc1cccc(NC(=O)c2cnn(-c3ccccc3)c2-n2cccc2)c1	-26%	/	-63*	8%[46.1 µM]	-11%	-7%
Cc1ccc(C)c(NC(=O)c2cccc(Oc3ccc([N+](=O)[O-])cc3Cl)c2)c1	-18%	/	?	/	?	?
CN(C)CCNC(=O)c1cccc(-c2cnc3c(NC=O)cc(-c4cccs4)cn23)c1	13%	/	-87*	/	-8%	16%
CCN(CC)C(=O)c1nn(Cc2ccccc2)c(=O)c2ccccc12	-19%	/	16	/	/	/
Cn1ncc(Cl)c1C(=O)N/N=C/c1cc2c(cc1[N+](=O)[O-])OCO2	0%	-25%	-9	1%	/	/
CCN(N=O)c1ccc(/C=C/c2ccnc3ccccc23)cc1	/	/	/	/	-20%	-27%
Nc1ncc(-c2ccc([N+](=O)[O-])cc2)cn1	10%	?	-95*	20%	-22%	-27%
COc1cc(CNCc2ccncc2)cc(Br)c1OCc1ccccc1F	32µM*	?	-90*	?	/	/
CCOC(=O)c1sc(NC(=O)c2ccc(CC)s2)nc1C	51%	?	54	?	/	/
COc1cccc(-c2csc(N3CCN(C(=S)Nc4cccc(C)c4)CC3)n2)c1	-22%	/	-67*	/	-20%	-23%
Cc1cccc(/C=C2/S/C(=N/N=C3\CC4CCC3(C)C4(C)C)NC2=O)c1 (centres undefined)	?	?	-7	14µM*	1%	/
Cc1[nH]nc2c1[C@@H](CCc1ccccc1)C(C#N)=C(N)O2	/	3%	/	/	/	/
